Active and inactive are the calls of the source. How the source made its calls: active means hit-call score of the fitted dose curve at least 0.9, where 1 is the maximum; inactive means score below 0.9.
Tests used:
[1] = ATG_E_Box_CIS: Attagene CIS-FACTORIAL HepG2 Assay for human Enhancer Box (E-box) (AID 2282936); conditions: HepG2 E-box cis-reporter transcription, actives raise or lower the signal
In short: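 Cells: HepG2 (human liver), transient MRTU transfection. Exposure 24 h. RNA → oligo(dT) RT → PCR → 6-FAM label → HpaI → CE. Activity fitted both directions relative to DMSO.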

[2] = ATG_M_61_CIS: Attagene CIS-FACTORIAL HepG2 Assay for M61 Transcription Factor (Internal Marker) (AID 2282937); conditions: HepG2 Attagene CIS-FACTORIAL M61 internal marker reporter; actives raise or lower the signal
In short: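 Transfect HepG2 with MRTUs; dose 24 h; isolate RNA; reverse-transcribe with DNase I treatment; PCR-amplify, FAM-label and cut with HpaI for 2 h at 37 C; resolve by CE. Bidirectional fitting against DMSO.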

[3] = ATG_EGR_CIS: Attagene CIS-FACTORIAL HepG2 Assay for human Early Growth Response 1 (EGR1) (AID 2282938); conditions: HepG2 Attagene CIS-FACTORIAL EGR reporter mRNA; actives raise or lower the signal
In short: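 After a 24 h treatment of transiently transfected HepG2 cells, total RNA was reverse-transcribed and reporter sequences PCR-amplified, labelled and run on capillary electrophoresis. Reporters sit under cis-regulatory promoters sensing endogenous factors.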

[4] = ATG_ERE_CIS: Attagene CIS-FACTORIAL HepG2 Assay for Estrogen Response Element (ERE) (AID 2282940); conditions: HepG2 ERE cis-reporter, Attagene RNA transcript; actives raise or lower the signal
In short: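 Measuring endogenous transcription factor output, the assay doses transfected HepG2 cells for 24 hours and quantifies reporter transcripts by fluorescent RT-PCR and capillary electrophoresis, with DMSO as baseline.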

[5] = ATG_Ets_CIS: Attagene CIS-FACTORIAL HepG2 Assay for human Erythroblast Transformation Specific (ETS) (AID 2282941); conditions: HepG2 ETS cis-reporter transcription, actives raise or lower the signal
In short: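 Steps: transfect HepG2 with multiple reporter units; treat compound 24 h; isolate RNA, DNase-treat, reverse-transcribe; PCR-amplify, label with 6-FAM, digest with HpaI; separate by capillary electrophoresis. Activity fitted both directions versus DMSO.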

[6] = target: Hepatocyte nuclear factor 3-beta (Homo sapiens) (UniProt Q9Y261); assay: ATG_FoxA2_CIS: Attagene CIS-FACTORIAL HepG2 Assay for human Forkhead box A2 (FOXA2) (AID 2282942); conditions: HepG2 cis-reporter transcription factor activity, 24 h; actives raise or lower the signal
Sequence of Hepatocyte nuclear factor 3-beta (Homo sapiens) (Q9Y261 whole entry, looked up): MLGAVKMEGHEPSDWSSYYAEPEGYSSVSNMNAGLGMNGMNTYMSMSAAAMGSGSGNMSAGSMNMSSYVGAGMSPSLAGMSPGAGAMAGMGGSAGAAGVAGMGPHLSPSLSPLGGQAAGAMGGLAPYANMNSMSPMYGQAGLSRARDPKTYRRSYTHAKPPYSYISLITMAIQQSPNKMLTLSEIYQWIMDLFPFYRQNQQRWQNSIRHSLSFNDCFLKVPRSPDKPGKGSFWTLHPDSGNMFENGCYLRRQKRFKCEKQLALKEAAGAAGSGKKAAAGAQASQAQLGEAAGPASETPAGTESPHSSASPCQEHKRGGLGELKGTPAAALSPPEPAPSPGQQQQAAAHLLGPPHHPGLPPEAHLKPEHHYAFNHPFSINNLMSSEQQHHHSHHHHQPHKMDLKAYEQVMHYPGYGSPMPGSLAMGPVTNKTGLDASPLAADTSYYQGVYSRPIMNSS
In short: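 24 h dosing of HepG2 bearing cis-reporter constructs; mRNA readout by RT-PCR/CE fluorescence; bidirectional fit, DMSO baseline.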

[7] = ATG_FoxO_CIS: Attagene CIS-FACTORIAL HepG2 Assay for human Forkhead box O (FoxO) (AID 2282943); conditions: HepG2 Attagene cis-reporter, FoxO element, mRNA; actives raise or lower the signal
In short: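 Endogenous transcription factor activity read from multiplexed cis-promoter reporter transcripts in transiently transfected HepG2, 24 h after dosing. Reporter RNA measured via RT-PCR plus capillary electrophoresis of FAM-labeled products; gain or loss relative to DMSO.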

[8] = ATG_GATA_CIS: Attagene CIS-FACTORIAL HepG2 Assay for human GATA Binding Protein (AID 2282944); conditions: HepG2 GATA cis-element reporter, Attagene multiplex mRNA; actives raise or lower the signal
In short: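 Measures endogenous transcription factor-driven reporter mRNA in HepG2 cells transiently carrying cis-regulated constructs. 24 h dosing; RNA via oligo(dT) reverse transcription, PCR, HpaI digestion, capillary electrophoresis; fitted relative to DMSO.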

[9] = ATG_GLI_CIS: Attagene CIS-FACTORIAL HepG2 Assay for human Zinc Finger Protein GLI1 (AID 2282945); conditions: HepG2, Attagene cis-factorial reporter mRNA, GLI element; actives raise or lower the signal
In short: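 Bidirectional curve fits relative to DMSO, using reporter mRNA levels from RT-PCR plus capillary electrophoresis. Cells were HepG2 transiently carrying cis-regulated reporter constructs, harvested 24 h after dosing.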

[10] = target: Bile acid receptor (Homo sapiens) (UniProt Q96RI1); assay: ATG_IR1_CIS: Attagene CIS-FACTORIAL HepG2 Assay for human Nuclear Receptor Subfamily 1 Group H Member 4 (NR1H4), IR1 submotif (AID 2282946); conditions: IR1 reporter transcription, actives raise or lower the signal
Sequence of Bile acid receptor (Homo sapiens) (Q96RI1 whole entry, looked up, the tested form may be a part): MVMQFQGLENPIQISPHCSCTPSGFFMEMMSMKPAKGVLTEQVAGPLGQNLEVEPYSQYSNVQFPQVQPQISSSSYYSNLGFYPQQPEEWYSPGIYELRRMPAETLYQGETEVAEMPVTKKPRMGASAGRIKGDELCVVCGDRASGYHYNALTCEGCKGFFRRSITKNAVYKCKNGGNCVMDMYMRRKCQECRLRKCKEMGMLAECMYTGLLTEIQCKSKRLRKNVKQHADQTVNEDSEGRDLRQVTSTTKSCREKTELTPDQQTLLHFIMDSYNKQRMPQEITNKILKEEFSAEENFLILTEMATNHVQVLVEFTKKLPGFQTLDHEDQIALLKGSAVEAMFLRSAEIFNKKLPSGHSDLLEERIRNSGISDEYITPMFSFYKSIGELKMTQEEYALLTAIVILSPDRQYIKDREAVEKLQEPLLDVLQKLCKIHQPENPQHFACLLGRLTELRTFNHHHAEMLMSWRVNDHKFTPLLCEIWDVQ
In short: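 Cells (human HepG2) carry transiently transfected cis-promoter reporter transcription units. Compounds are incubated 24 h, total RNA is reverse-transcribed and amplified, and labelled fragments are resolved by capillary electrophoresis. Curves use DMSO as baseline.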

[11] = ATG_GRE_CIS: Attagene CIS-FACTORIAL HepG2 Assay for human Glucocorticoid Response Elements (GRE) (AID 2282947); conditions: HepG2 GRE cis-reporter, Attagene multiplex mRNA; actives raise or lower the signal
In short: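 Transient MRTU transfection of human HepG2 liver cells; cis-regulated reporters report endogenous factors. 24 h dosing → RNA isolation → RT-PCR → 6-FAM primer extension → HpaI cut → CE fragment analysis. Bidirectional fit, DMSO negative control.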

[12] = ATG_ISRE_CIS: Attagene CIS-FACTORIAL HepG2 Assay for human Interferon Regulatory Factor 1 (IRF1) binding to an Interferon-Stimulated Response Element (ISRE) (AID 2282948); conditions: HepG2 ISRE cis-reporter (Attagene), mRNA transcription readout; actives raise or lower the signal
In short: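 Transfected HepG2 (multiple reporter transcription units, cis elements) dosed 24 h. RNA → oligo(dT) RT → PCR → 6-FAM primer extension → HpaI → CE. DMSO = negative control/baseline.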

[13] = ATG_M_32_CIS: Attagene CIS-FACTORIAL HepG2 Assay for M32 Transcription Factor (Internal Marker) (AID 2282949); conditions: HepG2 Attagene cis-factorial M32 reporter, mRNA; actives raise or lower the signal;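 further: background control marker of the multiplexed CIS panel rather than a real target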
In short: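 Fluorescent capillary electrophoresis peaks of HpaI-digested, FAM-labelled RT-PCR reporter products give the signal. Source: transiently transfected human liver HepG2 cells, 24 h after chemical dosing; bidirectional fitting against DMSO.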

[14] = ATG_M_06_CIS: Attagene CIS-FACTORIAL HepG2 Assay for M06 Transcription Factor (Internal Marker) (AID 2282950); conditions: HepG2 Attagene CIS-FACTORIAL M06 internal marker reporter; actives raise or lower the signal
In short: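 One of many multiplexed endpoints: HepG2 reporter mRNA after 24 h dosing, detected by RT-PCR and capillary electrophoresis fluorescence; gain or loss of signal analysed against DMSO.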

[15] = target: Hypoxia-inducible factor 1-alpha (Homo sapiens) (UniProt Q16665); assay: ATG_HIF1a_CIS: Attagene CIS-FACTORIAL HepG2 Assay for human Hypoxia Inducible Factor 1 (HIF1A) (AID 2282951); conditions: HepG2 Attagene cis-factorial HIF1a reporter transcription; actives raise or lower the signal
Sequence of Hypoxia-inducible factor 1-alpha (Homo sapiens) (Q16665 whole entry, looked up): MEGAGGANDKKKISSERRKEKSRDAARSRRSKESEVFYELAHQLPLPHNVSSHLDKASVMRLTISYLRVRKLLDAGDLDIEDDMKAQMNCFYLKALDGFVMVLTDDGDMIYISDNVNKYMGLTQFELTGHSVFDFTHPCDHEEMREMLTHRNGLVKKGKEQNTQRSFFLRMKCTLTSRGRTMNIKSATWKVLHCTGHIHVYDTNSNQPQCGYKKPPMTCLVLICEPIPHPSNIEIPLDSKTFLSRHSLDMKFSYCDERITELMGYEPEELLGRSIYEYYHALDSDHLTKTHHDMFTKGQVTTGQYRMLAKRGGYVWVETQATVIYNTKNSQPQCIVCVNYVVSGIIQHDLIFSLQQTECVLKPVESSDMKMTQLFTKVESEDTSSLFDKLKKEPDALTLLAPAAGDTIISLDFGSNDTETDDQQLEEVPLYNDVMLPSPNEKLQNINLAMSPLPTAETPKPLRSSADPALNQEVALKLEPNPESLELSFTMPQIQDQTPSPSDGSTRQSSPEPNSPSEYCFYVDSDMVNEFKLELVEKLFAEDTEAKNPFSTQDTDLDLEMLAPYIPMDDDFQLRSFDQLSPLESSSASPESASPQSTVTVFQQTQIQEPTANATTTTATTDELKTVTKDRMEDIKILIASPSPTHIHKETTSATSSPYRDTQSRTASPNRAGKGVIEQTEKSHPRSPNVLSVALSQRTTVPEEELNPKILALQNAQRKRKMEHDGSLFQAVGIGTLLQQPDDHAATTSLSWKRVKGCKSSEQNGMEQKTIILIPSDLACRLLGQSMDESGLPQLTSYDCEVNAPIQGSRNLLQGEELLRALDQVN
In short: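 After 24 h chemical exposure of reporter-transfected HepG2 cells, reporter cDNA was PCR-amplified, labelled by 6-FAM primer extension (2 min 95 C, 20 s 68 C, 10 min 72 C), HpaI-cut (2 h, 37 C) and analysed by CE.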

[16] = target: Hepatocyte nuclear factor 6 (Homo sapiens) (UniProt Q9UBC0); assay: ATG_HNF6_CIS: Attagene CIS-FACTORIAL HepG2 Assay for human Hepatocyte Nuclear Factor 6 (HNF6) (AID 2282952); conditions: HepG2 Attagene cis-factorial HNF6 reporter transcription; actives raise or lower the signal
Sequence of Hepatocyte nuclear factor 6 (Homo sapiens) (Q9UBC0 whole entry, looked up): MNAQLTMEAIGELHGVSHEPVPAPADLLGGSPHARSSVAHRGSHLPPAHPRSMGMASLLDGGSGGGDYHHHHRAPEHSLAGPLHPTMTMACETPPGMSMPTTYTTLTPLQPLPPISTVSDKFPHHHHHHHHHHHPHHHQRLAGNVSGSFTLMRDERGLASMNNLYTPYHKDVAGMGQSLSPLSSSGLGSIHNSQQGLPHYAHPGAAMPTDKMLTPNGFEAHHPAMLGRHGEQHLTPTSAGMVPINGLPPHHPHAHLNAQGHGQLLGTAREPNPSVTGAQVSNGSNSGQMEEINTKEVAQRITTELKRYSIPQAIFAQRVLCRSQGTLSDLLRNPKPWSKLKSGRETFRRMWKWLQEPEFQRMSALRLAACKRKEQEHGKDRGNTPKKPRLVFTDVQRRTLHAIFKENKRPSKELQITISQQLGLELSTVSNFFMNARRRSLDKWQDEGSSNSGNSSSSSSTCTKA
In short: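 Transiently transfected HepG2 cells expressing cis-regulated reporter transcription units were exposed to chemical for 24 h in a 24-well format. Reporter transcript abundance was determined by fluorescence capillary electrophoresis.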

[17] = ATG_MRE_CIS: Attagene CIS-FACTORIAL HepG2 Assay for human Metal Responsive Element (MRE) (AID 2282954); conditions: HepG2 MRE cis-reporter transcription, Attagene multiplex; actives raise or lower the signal
In short: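 Transient MRTU transfection of HepG2 (FuGene 6); 24 h dosing; total RNA → oligo(dT) RT, PCR, 6-FAM primer extension, HpaI cut, CE. Bidirectional fit vs DMSO.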

[18] = target: Heat shock factor protein 1 (Homo sapiens) (UniProt Q00613); assay: ATG_HSE_CIS: Attagene CIS-FACTORIAL HepG2 Assay for human Heat Shock Transcription Factor 1 (HSE) (AID 2282953); conditions: HepG2 HSE cis-reporter, Attagene RNA transcription; actives raise or lower the signal
Sequence of Heat shock factor protein 1 (Homo sapiens) (Q00613 whole entry, looked up): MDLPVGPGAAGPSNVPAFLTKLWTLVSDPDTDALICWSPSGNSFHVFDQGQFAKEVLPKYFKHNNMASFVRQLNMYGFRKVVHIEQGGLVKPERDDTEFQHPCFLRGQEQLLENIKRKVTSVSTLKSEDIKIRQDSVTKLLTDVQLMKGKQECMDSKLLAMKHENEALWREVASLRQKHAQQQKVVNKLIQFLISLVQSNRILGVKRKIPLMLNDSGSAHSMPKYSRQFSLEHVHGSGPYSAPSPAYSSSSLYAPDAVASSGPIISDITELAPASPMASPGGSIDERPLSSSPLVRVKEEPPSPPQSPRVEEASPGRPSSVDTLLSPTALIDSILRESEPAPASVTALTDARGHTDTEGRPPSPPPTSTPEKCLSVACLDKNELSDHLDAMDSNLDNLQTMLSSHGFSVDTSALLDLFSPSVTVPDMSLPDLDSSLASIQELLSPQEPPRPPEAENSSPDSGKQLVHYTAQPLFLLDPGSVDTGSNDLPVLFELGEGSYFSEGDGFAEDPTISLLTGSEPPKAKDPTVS
In short: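 Using HepG2 with transfected cis-driven reporter constructs, compound effects on endogenous factor activity are scored as reporter mRNA change at 24 h. Detection: RT-PCR, HpaI digestion, capillary electrophoresis; bidirectional fitting to DMSO.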

[19] = ATG_PBREM_CIS: Attagene CIS-FACTORIAL HepG2 Assay for human Phenobarbital-responsive Enhancer Module (PBREM) (AID 2282955); conditions: HepG2 PBREM cis-reporter, Attagene multiplexed transcription; actives raise or lower the signal
In short: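 Measures endogenous factor action on a phenobarbital-responsive enhancer module. HepG2 transiently carrying cis reporters, 24 h treatment, mRNA read-out by RT-PCR plus capillary electrophoresis.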

Measured: AC50

Nc1ccc(Cl)cc1Cl
not listed: [18] | [19]
inactive: all other assays above

[Cl][Bi]([Cl])([c]1ccccc1)([c]1ccccc1)[c]1ccccc1
active: [1] 3.68 µM | [3] 6.3 µM | [7] 4.47 µM | [12] 2.74 µM | [18] 5.52 µM
not listed: [10] | [17]
inactive: all other assays above

CC(C)c1ccc2cc(C(C)C)ccc2c1
not listed: [10] | [13] | [19]
inactive: all other assays above

Nc1ccc(Oc2ccc(N)c(N)c2)cc1
not listed: [18]
inactive: all other assays above

Source: PubChem BioAssay (EPA / NIEHS)
